A number with no mark means an inactive call.
Legend:
Test in all cases: log2 ratio of Biotin-Ahx-Ub-VS probe labelling (fragment/DMSO); higher = less target engagement (more negative = stronger competition), active = hit call of the paper (q ≤ 0.05, log2 ratio ≤ -1)
Details in all cases: compound concentration: 200 uM; treatment time: 3 h
OTUD6B = target: T1, OTUD6B (UniProt Q8N6M0)
T1 sequence (whole entry): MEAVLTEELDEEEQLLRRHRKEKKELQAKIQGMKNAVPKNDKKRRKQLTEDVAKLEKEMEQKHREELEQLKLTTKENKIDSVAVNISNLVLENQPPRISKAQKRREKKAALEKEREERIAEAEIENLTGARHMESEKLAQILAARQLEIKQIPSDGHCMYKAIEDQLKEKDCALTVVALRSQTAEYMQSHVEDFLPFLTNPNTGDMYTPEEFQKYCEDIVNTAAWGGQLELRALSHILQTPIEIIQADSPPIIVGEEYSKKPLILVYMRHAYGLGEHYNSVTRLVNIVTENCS
How it was run: (§1)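 Using Biotin-Ahx-Ub-VS at 0.5 µM final for 1 h, DUBs were labelled in HEK293T lysate (495 µg per sample) that had first been treated in triplicate with fragment at 200 µM or vehicle for 3 h. NeutrAvidin enrichment, LysC and trypsin digestion and diaPASEF LC-MS/MS followed. Spectronaut label-free quantities were global-median-normalised. Values are average log2 fragment/vehicle ratios by unpaired t-test, using proteins with ≥2 unique peptides.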

OTUD7B = target: T2, OTUD7B (UniProt Q6GQQ9)
T2 sequence (whole entry): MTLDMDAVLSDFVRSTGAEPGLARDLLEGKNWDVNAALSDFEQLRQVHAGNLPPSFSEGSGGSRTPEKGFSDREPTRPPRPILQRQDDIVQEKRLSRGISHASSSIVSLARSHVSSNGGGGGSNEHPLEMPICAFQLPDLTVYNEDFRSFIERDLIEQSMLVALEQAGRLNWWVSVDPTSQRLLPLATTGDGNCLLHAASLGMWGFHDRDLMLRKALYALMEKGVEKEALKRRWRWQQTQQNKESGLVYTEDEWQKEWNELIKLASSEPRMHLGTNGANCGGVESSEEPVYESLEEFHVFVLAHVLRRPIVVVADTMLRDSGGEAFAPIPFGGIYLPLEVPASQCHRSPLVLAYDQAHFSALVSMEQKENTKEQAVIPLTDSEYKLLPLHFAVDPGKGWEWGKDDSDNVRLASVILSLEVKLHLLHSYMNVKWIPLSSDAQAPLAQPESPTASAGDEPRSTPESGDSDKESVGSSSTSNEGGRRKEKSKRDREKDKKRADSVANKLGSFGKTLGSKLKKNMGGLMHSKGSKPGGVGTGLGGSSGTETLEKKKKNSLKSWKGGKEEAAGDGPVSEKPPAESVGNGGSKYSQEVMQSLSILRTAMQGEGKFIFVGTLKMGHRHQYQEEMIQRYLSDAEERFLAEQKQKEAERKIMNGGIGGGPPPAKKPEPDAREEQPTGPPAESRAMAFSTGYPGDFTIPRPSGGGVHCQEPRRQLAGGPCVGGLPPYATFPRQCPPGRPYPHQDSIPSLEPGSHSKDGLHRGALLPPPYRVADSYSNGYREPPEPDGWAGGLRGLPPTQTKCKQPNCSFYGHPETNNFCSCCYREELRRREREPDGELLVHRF
How it was run: as §1

PRPF8 = PRPF8 (UniProt Q6P2Q9)
How it was run: as §1

PSMD7 = target: T3, PSMD7 (UniProt P51665)
T3 sequence (whole entry): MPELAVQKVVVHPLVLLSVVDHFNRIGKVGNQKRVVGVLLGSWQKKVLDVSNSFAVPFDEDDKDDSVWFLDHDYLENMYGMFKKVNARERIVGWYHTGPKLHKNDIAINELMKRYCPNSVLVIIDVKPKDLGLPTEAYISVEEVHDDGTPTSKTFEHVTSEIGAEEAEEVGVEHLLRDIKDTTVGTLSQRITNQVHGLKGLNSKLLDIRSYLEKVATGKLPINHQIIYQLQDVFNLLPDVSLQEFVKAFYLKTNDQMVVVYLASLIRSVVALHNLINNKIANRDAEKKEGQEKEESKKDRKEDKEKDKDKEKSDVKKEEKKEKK
How it was run: as §1

UCHL1 = UCHL1 (UniProt P09936)
How it was run: as §1

UCHL3 = target: T4, UCHL3 (UniProt P15374)
T4 sequence (whole entry): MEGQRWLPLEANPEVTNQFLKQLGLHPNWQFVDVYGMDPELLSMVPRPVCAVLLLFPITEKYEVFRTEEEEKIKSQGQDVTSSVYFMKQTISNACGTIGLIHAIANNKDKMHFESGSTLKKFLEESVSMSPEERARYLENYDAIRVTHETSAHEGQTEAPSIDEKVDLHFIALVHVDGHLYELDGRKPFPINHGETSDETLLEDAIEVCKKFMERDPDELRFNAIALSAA
How it was run: as §1

UCHL5 = target: T5, UCHL5 (UniProt Q9Y5K5)
T5 sequence (whole entry): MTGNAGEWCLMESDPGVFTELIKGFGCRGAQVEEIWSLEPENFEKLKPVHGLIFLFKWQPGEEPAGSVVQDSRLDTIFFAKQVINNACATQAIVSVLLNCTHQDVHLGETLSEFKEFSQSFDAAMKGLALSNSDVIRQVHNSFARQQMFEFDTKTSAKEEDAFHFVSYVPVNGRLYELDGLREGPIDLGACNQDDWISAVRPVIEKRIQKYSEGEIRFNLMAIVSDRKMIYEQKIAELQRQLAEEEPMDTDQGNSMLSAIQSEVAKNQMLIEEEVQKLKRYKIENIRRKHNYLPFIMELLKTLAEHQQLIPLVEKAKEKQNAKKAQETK
How it was run: as §1

USP10 = USP10 (UniProt Q14694)
How it was run: as §1

USP15 = target: T6, USP15 (UniProt Q9Y4E8)
T6 sequence (whole entry): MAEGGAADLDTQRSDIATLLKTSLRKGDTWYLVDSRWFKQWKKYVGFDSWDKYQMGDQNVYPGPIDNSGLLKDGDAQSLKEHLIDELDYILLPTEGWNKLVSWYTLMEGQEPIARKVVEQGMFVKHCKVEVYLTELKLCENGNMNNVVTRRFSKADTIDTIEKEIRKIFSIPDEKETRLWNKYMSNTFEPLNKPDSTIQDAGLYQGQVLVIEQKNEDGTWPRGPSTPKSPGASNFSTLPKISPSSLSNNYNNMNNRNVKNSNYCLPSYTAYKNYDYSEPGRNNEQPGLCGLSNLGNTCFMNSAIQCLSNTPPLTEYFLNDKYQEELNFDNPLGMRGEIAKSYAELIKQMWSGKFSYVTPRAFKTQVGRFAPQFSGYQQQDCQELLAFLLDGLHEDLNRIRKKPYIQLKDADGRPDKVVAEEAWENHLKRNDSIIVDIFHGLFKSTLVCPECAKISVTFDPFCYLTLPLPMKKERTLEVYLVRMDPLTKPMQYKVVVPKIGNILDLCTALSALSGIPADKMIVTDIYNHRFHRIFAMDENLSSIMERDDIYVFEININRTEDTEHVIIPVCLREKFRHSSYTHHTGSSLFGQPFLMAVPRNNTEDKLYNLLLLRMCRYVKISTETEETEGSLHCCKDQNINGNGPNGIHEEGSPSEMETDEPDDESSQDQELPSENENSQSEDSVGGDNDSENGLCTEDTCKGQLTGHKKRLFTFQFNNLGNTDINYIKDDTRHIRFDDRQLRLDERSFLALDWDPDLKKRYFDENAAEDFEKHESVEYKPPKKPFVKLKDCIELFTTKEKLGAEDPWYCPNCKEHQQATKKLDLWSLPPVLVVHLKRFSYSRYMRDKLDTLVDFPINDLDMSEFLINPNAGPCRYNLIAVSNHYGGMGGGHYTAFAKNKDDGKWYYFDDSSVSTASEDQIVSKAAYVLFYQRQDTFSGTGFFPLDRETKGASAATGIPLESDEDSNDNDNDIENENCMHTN
How it was run: as §1

USP16 = USP16 (UniProt Q9Y5T5)
How it was run: as §1

UCHL1, sequence (P09936 whole entry, looked up): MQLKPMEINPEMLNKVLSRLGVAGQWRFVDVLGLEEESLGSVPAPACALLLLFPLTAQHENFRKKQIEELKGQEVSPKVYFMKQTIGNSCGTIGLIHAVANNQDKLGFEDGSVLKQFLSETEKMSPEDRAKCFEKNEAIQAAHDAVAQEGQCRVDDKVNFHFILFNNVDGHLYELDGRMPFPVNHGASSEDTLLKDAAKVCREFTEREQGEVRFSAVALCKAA
USP16, sequence (Q9Y5T5 whole entry, looked up): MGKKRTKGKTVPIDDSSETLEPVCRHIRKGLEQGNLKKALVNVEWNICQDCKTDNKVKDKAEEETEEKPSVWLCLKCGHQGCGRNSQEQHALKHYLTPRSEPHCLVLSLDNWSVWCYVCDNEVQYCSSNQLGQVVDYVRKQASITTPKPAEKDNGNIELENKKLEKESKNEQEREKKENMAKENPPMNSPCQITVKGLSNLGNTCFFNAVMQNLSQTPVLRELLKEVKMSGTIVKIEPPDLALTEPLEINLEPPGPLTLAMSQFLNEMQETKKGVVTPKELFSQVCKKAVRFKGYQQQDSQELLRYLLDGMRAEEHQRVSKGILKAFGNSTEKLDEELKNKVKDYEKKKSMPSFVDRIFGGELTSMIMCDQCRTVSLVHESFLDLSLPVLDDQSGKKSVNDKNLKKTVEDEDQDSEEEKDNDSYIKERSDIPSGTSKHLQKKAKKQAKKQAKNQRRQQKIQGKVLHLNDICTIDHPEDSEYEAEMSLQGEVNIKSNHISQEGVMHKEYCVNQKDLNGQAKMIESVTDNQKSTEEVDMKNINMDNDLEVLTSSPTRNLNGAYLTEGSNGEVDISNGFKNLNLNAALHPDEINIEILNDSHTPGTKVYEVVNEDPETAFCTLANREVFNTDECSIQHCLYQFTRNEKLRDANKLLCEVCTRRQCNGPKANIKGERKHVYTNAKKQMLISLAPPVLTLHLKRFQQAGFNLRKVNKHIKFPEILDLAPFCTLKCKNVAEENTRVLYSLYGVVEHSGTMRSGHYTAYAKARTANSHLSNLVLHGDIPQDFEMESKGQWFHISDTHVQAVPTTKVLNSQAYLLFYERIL
USP10, sequence (Q14694 whole entry): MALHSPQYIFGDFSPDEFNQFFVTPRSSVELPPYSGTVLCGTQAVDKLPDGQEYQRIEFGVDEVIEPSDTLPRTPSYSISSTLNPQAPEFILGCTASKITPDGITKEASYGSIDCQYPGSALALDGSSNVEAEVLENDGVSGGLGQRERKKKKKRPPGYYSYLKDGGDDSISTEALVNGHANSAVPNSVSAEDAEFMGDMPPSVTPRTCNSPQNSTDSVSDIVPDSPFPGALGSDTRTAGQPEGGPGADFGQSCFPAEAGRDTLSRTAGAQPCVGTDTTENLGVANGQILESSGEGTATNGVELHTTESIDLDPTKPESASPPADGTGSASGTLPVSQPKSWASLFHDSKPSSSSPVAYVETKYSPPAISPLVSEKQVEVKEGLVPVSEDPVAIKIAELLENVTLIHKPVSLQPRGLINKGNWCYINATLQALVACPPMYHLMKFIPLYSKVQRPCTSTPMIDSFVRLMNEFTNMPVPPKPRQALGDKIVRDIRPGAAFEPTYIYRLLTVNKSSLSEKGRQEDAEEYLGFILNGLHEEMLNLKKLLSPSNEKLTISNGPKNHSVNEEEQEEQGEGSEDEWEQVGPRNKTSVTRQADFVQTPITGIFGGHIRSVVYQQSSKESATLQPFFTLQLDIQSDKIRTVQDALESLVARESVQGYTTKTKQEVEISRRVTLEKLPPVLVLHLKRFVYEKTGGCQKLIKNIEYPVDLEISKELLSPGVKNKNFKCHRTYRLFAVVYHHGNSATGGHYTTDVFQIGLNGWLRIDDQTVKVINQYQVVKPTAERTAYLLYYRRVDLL

O=C(CCl)Nc1cccc2ncccc12
log2 ratio of Biotin-Ahx-Ub-VS probe labelling (OTUD6B): -0.0779 | log2 ratio of Biotin-Ahx-Ub-VS probe labelling (OTUD7B): -1 (active) | log2 ratio of Biotin-Ahx-Ub-VS probe labelling (PRPF8): -0.308 | log2 ratio of Biotin-Ahx-Ub-VS probe labelling (PSMD7): -0.0733 | log2 ratio of Biotin-Ahx-Ub-VS probe labelling (UCHL1): -1.25 (active) | log2 ratio of Biotin-Ahx-Ub-VS probe labelling (UCHL3): 0.101 | log2 ratio of Biotin-Ahx-Ub-VS probe labelling (UCHL5): -0.321 | log2 ratio of Biotin-Ahx-Ub-VS probe labelling (USP10): 0.0543 | log2 ratio of Biotin-Ahx-Ub-VS probe labelling (USP15): -0.178 | log2 ratio of Biotin-Ahx-Ub-VS probe labelling (USP16): 0.52

— the supplement of paper PMC11732987, “Enantioselective OTUD7B fragment discovery through chemoproteomics screening and high-throughput optimisation” (Communications Chemistry, 2025)
